A word on the AC50: it is the midpoint of the concentration-response curve, whichever way the signal moves.

SMILES strings stand for the structures. Records with an inconclusive call do not appear. Active and inactive are the calls of the source. The calls were made as follows, unless noted: active = hit-call score of the fitted dose curve at least 0.9, where 1 is the maximum; inactive = score below 0.9.

Test [1] in a line: ATG_TCF_b_cat_CIS: Attagene CIS-FACTORIAL HepG2 Assay for human T-Cell-Factor with beta-catenin (TCF/b-cat) (AID 2282965). To be noted: HepG2 TCF/beta-catenin cis-reporter transcription, actives raise or lower the signal. The essentials: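 In this cis-format system, transfected HepG2 cells report endogenous transcription factor activity. Readout after 24 h exposure is reporter transcript abundance from RT-PCR and capillary electrophoresis, analysed for gain or loss of signal versus DMSO.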

A short description of test [2]: ATG_TAL_CIS: Attagene CIS-FACTORIAL HepG2 Assay for human TAL Basal Promoter (AID 2282966).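 Also: background control endpoint measuring basal TAL promoter reporter mRNA not a specific factor.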 As to conditions: HepG2 Attagene cis-factorial TAL promoter reporter; actives raise or lower the signal. In short, it runs like this: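 Steps: transfect HepG2 with multiple reporter transcription units; dose 24 h; isolate RNA, reverse-transcribe, PCR-amplify, label with 6-FAM, digest with HpaI; resolve by capillary electrophoresis. Bidirectional fitting against DMSO baseline.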

A short description of test [3]: ATG_TGFb_CIS: Attagene CIS-FACTORIAL HepG2 Assay for human Transforming Growth Factor (TGF) (AID 2282967). To be noted: HepG2 Attagene CIS TGFb reporter, mRNA transcription; actives raise or lower the signal. In short, it runs like this: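 Bidirectional fitting relative to DMSO gave the endpoint. Underlying data: reporter mRNA from HepG2 cells carrying transiently transfected cis-regulated reporter constructs, harvested 24 h after dosing and analyzed by RT-PCR and capillary electrophoresis.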

A short description of test [4]: ATG_VDRE_CIS: Attagene CIS-FACTORIAL HepG2 Assay for human Vitamin D Receptor Element (VDRE) (AID 2282968). As to conditions: HepG2 VDRE cis-reporter transcription, actives raise or lower the signal. In short, it runs like this: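 HepG2 cells transiently transfected with cis-element reporter units, dosed 24 h; reporter mRNA measured by RT-PCR, 6-FAM labeling, HpaI digestion and capillary electrophoresis. Activity fitted bidirectionally against DMSO baseline.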

The target in test [5] is Nuclear receptor subfamily 1 group I member 3 (Homo sapiens) (UniProt Q14994). Put plainly: ATG_CAR_TRANS: Attagene TRANS-FACTORIAL HepG2 Assay for human Constitutive Androstane Receptor (CAR) (AID 2282969; active = hit-call score of the fitted dose curve at least 0.9, where 1 is the maximum;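 also: activators raise reporter mRNA above DMSO so AC50 marks induction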). As to conditions: HepG2 Attagene TRANS-FACTORIAL CAR reporter. In short, it runs like this: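 HepG2 cells transiently transfected with multiplexed GAL4-UAS reporter units expressing chimeric NR-Gal4 proteins; compound exposure 24 h. Reporter mRNA measured by RT-PCR, 6-FAM labelling, HpaI digestion and capillary electrophoresis; gain-of-signal fitted against DMSO baseline.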
Nuclear receptor subfamily 1 group I member 3 (Homo sapiens), sequence (Q14994 whole entry, looked up, the tested form may be a part): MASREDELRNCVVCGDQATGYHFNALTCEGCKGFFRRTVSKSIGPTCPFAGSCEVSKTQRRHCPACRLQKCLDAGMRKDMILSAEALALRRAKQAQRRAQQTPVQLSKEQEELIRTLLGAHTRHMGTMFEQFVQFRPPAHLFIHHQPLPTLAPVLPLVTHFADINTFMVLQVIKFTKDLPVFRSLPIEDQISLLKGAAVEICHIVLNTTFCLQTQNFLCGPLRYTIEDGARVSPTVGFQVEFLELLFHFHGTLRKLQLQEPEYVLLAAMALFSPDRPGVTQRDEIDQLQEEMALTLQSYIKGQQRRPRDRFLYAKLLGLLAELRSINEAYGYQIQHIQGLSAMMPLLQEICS

Test [6] addresses Estrogen receptor (Homo sapiens) (UniProt P03372). Put plainly: ATG_ERa_TRANS: Attagene TRANS-FACTORIAL HepG2 Assay for human Estrogen Receptor alpha (ERa) (AID 2282970; active = hit-call score of the fitted dose curve at least 0.9, where 1 is the maximum). As to conditions: HepG2 Attagene TRANS ERa GAL4 reporter, mRNA. In short, it runs like this: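 Multiplexed cell-based reporter format in HepG2: chimeric ERa-Gal4 protein drives GAL4-UAS reporter transcription. Fluorescent reporter mRNA quantified by capillary electrophoresis 24 hours after dosing; endpoint fitted as signal gain against DMSO.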

The target of test [7] is X-box-binding protein 1 (Homo sapiens) (UniProt P17861). Put plainly: ATG_Xbp1_CIS: Attagene CIS-FACTORIAL HepG2 Assay for human X-box Binding Protein 1 (XBP1) (AID 2282972). As to conditions: HepG2 XBP1 cis-element reporter, Attagene multiplex; actives raise or lower the signal. The essentials: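 HepG2 cells transiently transfected with cis-regulated multiple reporter transcription units; endogenous transcription factor activity measured 24 hours after chemical dosing. Reporter mRNA quantified by RT-PCR, 6-FAM primer extension, HpaI digestion and capillary electrophoresis; bidirectional fitting versus DMSO.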
X-box-binding protein 1 (Homo sapiens), sequence (P17861 whole entry, looked up): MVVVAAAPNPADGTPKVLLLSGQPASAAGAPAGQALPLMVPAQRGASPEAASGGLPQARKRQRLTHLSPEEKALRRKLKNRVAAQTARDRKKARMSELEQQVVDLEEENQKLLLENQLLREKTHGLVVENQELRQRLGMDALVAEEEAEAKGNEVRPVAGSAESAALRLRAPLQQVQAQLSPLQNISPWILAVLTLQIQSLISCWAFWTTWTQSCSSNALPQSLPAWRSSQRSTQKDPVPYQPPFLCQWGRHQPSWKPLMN

For test [8], the target named is Steroid hormone receptor ERR1 (Homo sapiens) (UniProt P11474). Put plainly: ATG_ERRa_TRANS: Attagene TRANS-FACTORIAL HepG2 Assay for human Estrogen-Related Receptor alpha (ERRa) (AID 2282971; active = hit-call score of the fitted dose curve at least 0.9, where 1 is the maximum). To be noted: HepG2 Attagene TRANS reporter, ERRa transactivation. In short, it runs like this: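 Signal gain relative to DMSO for an ERRa-Gal4 chimeric receptor, read as reporter mRNA by RT-PCR/capillary electrophoresis. Human HepG2 liver cells, transient multiplex reporter transfection, 24 h chemical exposure.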
Steroid hormone receptor ERR1 (Homo sapiens), sequence (P11474 whole entry, looked up, the tested form may be a part): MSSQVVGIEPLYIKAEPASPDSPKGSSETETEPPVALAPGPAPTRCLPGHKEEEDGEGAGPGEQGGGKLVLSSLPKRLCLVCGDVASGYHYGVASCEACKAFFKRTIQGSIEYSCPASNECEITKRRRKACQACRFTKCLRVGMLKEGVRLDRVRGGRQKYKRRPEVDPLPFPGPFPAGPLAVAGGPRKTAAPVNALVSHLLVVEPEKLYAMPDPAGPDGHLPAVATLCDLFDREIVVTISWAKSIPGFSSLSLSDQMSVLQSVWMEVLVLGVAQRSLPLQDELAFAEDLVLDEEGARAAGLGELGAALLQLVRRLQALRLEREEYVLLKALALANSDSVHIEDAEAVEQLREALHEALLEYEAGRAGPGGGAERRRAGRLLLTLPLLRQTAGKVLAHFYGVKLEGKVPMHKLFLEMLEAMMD

The nature of test [9]: ATG_M_19_TRANS: Attagene TRANS-FACTORIAL HepG2 Assay for M19 Transcription Factor (Internal Marker) (AID 2282974; active = hit-call score of the fitted dose curve at least 0.9, where 1 is the maximum). As to conditions: HepG2 Attagene TRANS-FACTORIAL M19 internal marker reporter. In short, it runs like this: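 HepG2 transiently transfected with GAL4-UAS multiplex reporter constructs, exposed 24 h; reporter RNA quantified by RT-PCR, 6-FAM labeling, HpaI digestion and capillary electrophoresis; internal background marker fitted upward versus DMSO.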

A short description of test [10]: ATG_GAL4_TRANS: Attagene TRANS-FACTORIAL HepG2 Assay for GAL4 (Internal Marker) (AID 2282976; active = hit-call score of the fitted dose curve at least 0.9, where 1 is the maximum). As to conditions: HepG2 Attagene TRANS GAL4 internal marker reporter. In short, it runs like this:
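Liver HepG2 line bearing multiplexed GAL4-UAS reporter constructs; 24 h chemical treatment. Transcripts were quantified as fluorescent fragments on capillary electrophoresis after RT-PCR and HpaI cut, with activity fitted upward from DMSO.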

Estrogen receptor (Homo sapiens), sequence (P03372 whole entry, looked up, the tested form may be a part): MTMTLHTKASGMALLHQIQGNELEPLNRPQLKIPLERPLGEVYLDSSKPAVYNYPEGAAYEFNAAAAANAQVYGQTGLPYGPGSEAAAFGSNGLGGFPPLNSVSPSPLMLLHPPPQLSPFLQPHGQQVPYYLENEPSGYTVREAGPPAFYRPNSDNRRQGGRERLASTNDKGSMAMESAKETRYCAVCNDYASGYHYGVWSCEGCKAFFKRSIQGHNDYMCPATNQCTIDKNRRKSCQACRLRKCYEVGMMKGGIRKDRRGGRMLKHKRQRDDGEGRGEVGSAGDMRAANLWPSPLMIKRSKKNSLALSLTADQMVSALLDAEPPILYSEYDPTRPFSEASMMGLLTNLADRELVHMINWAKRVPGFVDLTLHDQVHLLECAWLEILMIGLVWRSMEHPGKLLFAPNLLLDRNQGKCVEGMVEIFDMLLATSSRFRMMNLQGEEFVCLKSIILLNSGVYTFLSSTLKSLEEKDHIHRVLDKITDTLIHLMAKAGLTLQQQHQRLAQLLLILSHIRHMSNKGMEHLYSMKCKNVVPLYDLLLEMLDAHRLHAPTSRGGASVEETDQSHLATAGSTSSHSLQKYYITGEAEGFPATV

`CC(O)C#CC(C)O` (stereo unspecified): the AC50 in test [1] is 99.5 µM (active); in test [4], 39.5 µM (active); in test [5], 99.5 µM (active). Moreover, the compound was classed as inactive in [2], in test [3], in test [6] and in test [7].
For `NC(=O)C(F)(F)C(F)(F)C(F)(F)C(F)(F)C(F)(F)C(F)(F)C(F)(F)F`, the compound was classed as inactive in test [1], in test [2], in test [3], in test [4], in test [8] and in test [7]. Further, the compound was called inactive in [9]. Further, the AC50 in [6] was 9.95 µM (active).
For `CC(C)Nc1ccc(NC(C)C)c2c1C(=O)c1ccccc1C2=O`, the call in test [1], in test [2], in test [3], in [5], in test [6] and in test [10] was inactive. Also, the concentration at half-maximal activity (AC50) in test [4] is 0.417 µM (active).
For the compound `O=C(O)C(F)(F)C(F)(F)C(F)(F)C(F)(F)C(F)(F)C(F)(F)C(F)F`, the compound was classed as inactive in [1], in test [2], in test [3] and in test [4]. Moreover, in test [6], the AC50 is 41.4 µM (active).
Take `O=C(F)C1(F)C(F)(F)C(F)(F)C(F)(F)C(F)(F)C1(F)F`: the compound was classed as inactive in test [1], in [2], in test [3], in test [4], in test [6] and in [8]. Further, in test [7], the outcome was inactive.
As for `O=S(=O)(Cl)C(F)(F)C(F)(F)C(F)(F)C(F)(F)C(F)(F)C(F)(F)C(F)(F)C(F)(F)F`, the call in [1], in [2], in test [3], in [4], in test [8] and in test [7] was inactive. Besides, the AC50 in [6] was 20.7 µM (active).
In the case of `CN(C(=O)C(F)(F)C(F)(F)C(F)(F)F)[Si](C)(C)C`, the result in [1], in test [2], in test [3], in test [4], in [6] and in test [8] was inactive. The result in [7] was inactive.
As for `Cc1ccc2c(c1)OCC(=O)CO2`, the result in test [1], in test [2], in test [3], in [4], in test [6] and in test [8] was inactive. Further, the compound was called inactive in test [7].
Take `CC1=CC2C3C=CC(C3)C2C1C` (stereo unspecified): the compound was classed as inactive in test [1], in test [2], in [3], in [6], in test [8] and in test [7]. For the same compound, the AC50 in [4] is 1.81 µM (active).
With `O=C=Nc1cccc2c(N=C=O)cccc12`, the call in [1], in test [2], in test [3], in test [4], in [5] and in test [8] was inactive. Besides, the result in [7], in test [9] and in test [10] was inactive.
As to `NCC(F)(F)C(F)(F)C(F)(F)C(F)(F)C(F)(F)C(F)(F)F`, the compound was called inactive in test [1], in [2], in test [3], in [4], in [6] and in test [8]. Further, the call in [7] was inactive.
Regarding `OCCCCl`, the compound was called inactive in [1], in test [2], in [3], in test [4], in [5] and in [8]. For the same compound, the outcome in [7] and in [9] was inactive.
`Cc1cnccn1`: the result in test [1], in test [2], in test [3], in test [4], in [5] and in [7] was inactive. Further, the compound was classed as inactive in test [10].
Take `CC1CCCCC1`: the call in [1], in test [2], in test [3], in [4], in test [5] and in [7] was inactive. Moreover, the outcome in [10] was inactive.
As to `CCC/C=C/CO`, the result in [1], in test [2], in [3], in [4], in test [5] and in test [7] was inactive.
Turning to `C[Si](Cl)(Cl)CCC(F)(F)C(F)(F)C(F)(F)C(F)(F)C(F)(F)C(F)(F)F`, the compound was classed as inactive in [1], in test [2], in test [3], in test [4], in [6] and in test [8]. Also, the compound was called inactive in test [7] and in test [10].
Regarding `CCn1c2ccccc2c2ccccc21`, the compound was called inactive in test [1], in test [2], in test [4], in test [5] and in test [6]. The AC50 in test [3] was 0.0275 µM (active).
For `Cc1cc(=O)[nH]c(C(C)C)n1`, the compound was classed as inactive in test [1], in test [2], in test [3], in [4], in test [5] and in [8]. In addition, the compound was classed as inactive in test [7].
In the case of `COC(=O)c1ccc(C=O)cc1`, the outcome in test [1], in test [2], in [3], in test [4], in [6] and in test [8] was inactive. Besides, the compound was classed as inactive in test [7] and in test [9].
Regarding `CCCCCCCCCCCCC[N+](C)(C)Cc1ccccc1`, the outcome in [1], in test [2], in [3], in [4] and in test [6] was inactive.
Take `CN(N=O)C(=O)N[C@@H]1[C@@H](O)[C@H](O)[C@@H](CO)O[C@@H]1O`: the compound was classed as inactive in test [1], in test [2], in test [3], in [4] and in test [5].
For `FC(F)(F)C(F)(F)C(F)(F)C(F)(F)C(F)(F)C(F)(F)C(F)(F)CCI`, the call in test [1], in test [2], in test [3], in [4], in test [8] and in test [7] was inactive. Further, the outcome in [9] and in test [10] was inactive. In addition, the half-maximal activity concentration (AC50) in [6] is 24.5 µM (active).
For the compound `Cc1cc(C)c(O)c(C(C)(C)C)c1`, the outcome in [1], in test [2], in test [3], in test [5], in test [6] and in [7] was inactive. Also, the AC50 in [4] was 25.9 µM (active).
As for `OCC(O)CC(F)(F)C(F)(F)C(F)(F)C(F)(F)C(F)(F)C(F)(F)C(F)(F)C(F)(F)F` (stereo unspecified), the call in [1], in [2], in test [3], in test [4], in test [8] and in test [7] was inactive. For the same compound, in [10], the call was inactive. The AC50 in test [6] is 9.15 µM (active).
Regarding `N#Cc1ccccc1O`, the result in [1], in test [2], in [3], in test [4] and in [5] was inactive.
Turning to `CN1CN(C)CN(C)C1`, the result in test [1], in test [2], in test [3], in [4] and in [5] was inactive. Besides, in test [7], the AC50 was 169 µM (active).
Regarding `CCc1ccc(C)nc1`, the compound was classed as inactive in test [1], in test [2], in test [3], in test [4], in test [5] and in test [7].
